From PubChem
Compounds with a hit are over-represented: about 5.7% of the library has one in this group of screens.
L3MBTL1 block: qHTS Assay for the Inhibitors of L3MBTL1; AlphaScreen L3MBTL1–H3K9me1 peptide binding; Potency, µM (highest dose often 57.1 µM), inactives show at the highest dose activity, negative = inhibition, most hits filed as inhibitors; hit rate 0.66% among 230,000; also: potency is read from the fitted curve at half-maximal effect; % is scaled to controls: 0 for no effect and ±100 for the full control effect; nearly all actives have a fitted effect of over 60% in size
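L3MBTL1 (50 nM) pre-complexed 30 min with biotinylated H3(1-15)K9me1 peptide (75 nM), then compounds added for 30 min at room temperature; AlphaScreen streptavidin donor/nickel chelate acceptor beads (10 ug/mL final) read after 30 min dark incubation.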
KDM4E inh: qHTS Assay for Inhibitors of Human Jumonji Domain Containing 2E (JMJD2E); Lysine-specific demethylase 4E (Homo sapiens), B2RXH2; JMJD2E catalytic domain, FDH-coupled NADH fluorescence (FDH is formaldehyde dehydrogenase); Potency, µM (titrated, usually from 57.1 µM), for inactives: top-dose activity change, negative = inhibition, usual class: inhibitors; hit rate 1.6% among 230,000; AID 2147, 2009; active = well fitted inhibition curve with a large enough effect, not every such curve was filed as active; inconclusive = small, poorly fitted or top-dose-only effect, or another doubt; inactive = no such curve, though single readings can be large or run the other way;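 also: potency is read from the fitted curve at half-maximal effect; 0% = wells with enzyme and -100% = buffer wells without enzyme; nearly all actives have a fitted effect of over 50% in size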
Target sequence (B2RXH2 1-337 limits assumed): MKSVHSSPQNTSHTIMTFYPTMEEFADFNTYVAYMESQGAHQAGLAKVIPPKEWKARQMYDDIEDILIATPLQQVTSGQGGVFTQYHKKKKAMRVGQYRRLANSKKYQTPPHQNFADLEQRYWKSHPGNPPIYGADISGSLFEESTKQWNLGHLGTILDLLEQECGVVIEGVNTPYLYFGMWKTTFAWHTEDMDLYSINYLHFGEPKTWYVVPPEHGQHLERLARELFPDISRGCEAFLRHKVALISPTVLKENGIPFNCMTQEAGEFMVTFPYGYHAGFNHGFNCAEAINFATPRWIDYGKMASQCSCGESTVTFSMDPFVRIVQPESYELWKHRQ
BAZ2B inh: qHTS Assay for Inhibitors of BAZ2B. Bromodomain adjacent to zinc finger domain protein 2B (Homo sapiens), Q9UIF8. AlphaScreen BAZ2B-H3K14Ac peptide displacement. Potency, µM (highest dose often 114 µM), for inactives: at the top dose activity change, negative = inhibition, hits mostly inhibitors. hit rate 4.4% among 360,000. AID 504333, 2011; also: potency is read from the fitted curve at half-maximal effect; % is scaled to controls: 0 for no effect and ±100 for the full control effect; nearly all actives have a fitted effect of over 60% in size
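BAZ2B (50 nM) with biotin-H3(5-23)K14Ac peptide (50 nM) in PBS pH 7.4, 0.01% Tween-20, preformed 30 min, then compound 30 min at room temperature; top concentration 110uM. AlphaScreen streptavidin donor/nickel chelate acceptor beads (10 ug/mL final), 20 min dark, signal read.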
JMJD2A Tudor: qHTS Assay for Inhibitors of JMJD2A-Tudor Domain; AlphaScreen JMJD2A-Tudor / H3K4me3 peptide binding; hit rate 4.4% among 390,000; Lysine-specific demethylase 4A (Homo sapiens), O75164; AID 504339, 2011; Potency, µM (top dose mostly 114 µM), for inactives: at the top dose activity change, negative = inhibition, hits mostly inhibitors; also: potency is read from the fitted curve at half-maximal effect; % is scaled to controls: 0 for no effect and ±100 for the full control effect; nearly all actives have a fitted effect of over 50% in size
PI5P4Ka inh: qHTS for Inhibitors of phosphatidylinositol 5-phosphate 4-kinase (PI5P4K) | PI5P4Kalpha enzyme, ADP-Glo luminescence, 60 min; hits give low values | max response, % | hit rate 1.2% among 330,000 | AID 652105, 2013; active = max response of -50% or lower; inconclusive = between -30% and -50%; inactive = -30% or higher; also: value at the top dose of about 77 µM; % is scaled to controls: 0 for no effect and ±100 for the full control effect
Target sequence (P48426 whole entry, looked up): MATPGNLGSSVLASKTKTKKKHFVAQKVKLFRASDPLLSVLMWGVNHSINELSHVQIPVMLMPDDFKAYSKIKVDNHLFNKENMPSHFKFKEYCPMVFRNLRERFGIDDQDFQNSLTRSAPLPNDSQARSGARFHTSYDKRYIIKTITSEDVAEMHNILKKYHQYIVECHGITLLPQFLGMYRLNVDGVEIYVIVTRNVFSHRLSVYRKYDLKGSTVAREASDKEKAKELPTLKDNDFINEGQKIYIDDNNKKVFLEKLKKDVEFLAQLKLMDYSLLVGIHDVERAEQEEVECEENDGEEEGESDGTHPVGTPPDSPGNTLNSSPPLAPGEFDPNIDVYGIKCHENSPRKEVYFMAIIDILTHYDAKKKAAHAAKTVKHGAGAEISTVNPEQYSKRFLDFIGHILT
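Luminescence from ADP-Glo served as readout of PI5P4Kalpha activity in a qHTS format. Reaction: enzyme, substrate, compound, ATP at 5 microM final, 60 min at RT.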
HP1b chromo inh: HTS for Inhibitors of HP1-beta Chromodomain Interactions with Methylated Histone Tails. hit rate 0.56% among 390,000. Chromobox protein homolog 1 (Homo sapiens), P83916. AlphaScreen HP1-beta / biotin-H3K9me3 peptide binding. Potency, µM (top dose mostly 114 µM), for inactives: top-dose activity change, negative = inhibition, usual class: inhibitors; also: potency is read from the fitted curve at half-maximal effect; nearly all actives have a fitted effect of over 70% in size
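Compound inhibition of the preformed complex between 50 nM HP1-beta and 50 nM biotinylated H3K9me3 peptide was read by AlphaScreen. Buffer was PBS pH 7.4 with 0.01% Tween-20. Incubations ran 30 min at room temperature, with 10 ug/mL donor/acceptor beads.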
Numbers without * were called inactive; u = inconclusive; x = not tested or not shown; ! = not active in a repeat; [ ] = remark or other dose. Unless noted, calls follow the shape of the dose curve; as a rule, active = well fitted inhibition curve with a large enough effect; inconclusive = small, poorly fitted or top-dose-only effect; inactive = no such curve, though single readings can be large or run the other way.

SMILES	L3MBTL1 block	KDM4E inh	BAZ2B inh	JMJD2A Tudor	PI5P4Ka inh	HP1b chromo inh
COc1ccc(C2=NN(c3nc(-c4ccccc4)c(CC(=O)O)s3)C(c3ccco3)C2)cc1 (configuration not stated)	31.6µM*	u	50.1µM*	79.4µM*	u	-13.6%
Nc1ccc2nc(CCCCc3nc4ccccc4[nH]3)[nH]c2c1	-6.4%	x	u	u	-2.3	2.4%
COc1cc(N2CCCC2)c(OC)cc1/C=C(/C#N)c1ccc(F)cc1	u	2.6%	15.8µM*	31.6µM*	-2.7	39.8µM*
Cc1ccc(C(=O)OCc2cc(=O)n3nc(CC(C)C)sc3n2)cc1	x	x	-1.7%	-7.7%	x	-5.8%
O=C(Cc1cccs1)N/N=C/c1ccccn1	17.5%	4.3%	-19.0%	u	0.3	31.5%
Nc1ccc2c(c1)Nc1ccccc1CC2	-12.2%	u	28.2µM*	50.1µM*	9.2	-32.2%
Cc1ccc(N/N=C/c2ccc(N3CCOCC3)cc2)cc1C	-1.6%	u	u	39.8µM*	2.3	79.4µM*
COc1cc(/C=C2\SC(N)=NC2=O)ccc1OCC(=O)Nc1ccc(C)cc1	14.1%	-9.1%	-36.8%	-18.8%	-7.4	14.4%
COc1ccc(CN2CCN(c3ncccn3)CC2)c(C)c1C	8.1%	x	56.2µM*	17.8µM*	3.4	u
O=C(/C=C/c1ccccc1Cl)Nc1ccc2c(c1)C(=O)NC2=O	x	u	70.8µM*	u	-25.7	u
O=C(CSc1nnc2ccc(-c3ccccc3)nn12)NCC1CCCO1 (configuration not stated)	x	u	x	-11.0%[11.4 µM]	-4.6	55.2%
Cn1ccc2cc(-c3ccc4ncnc(NCc5ccc6c(c5)OCO6)c4c3)ccc21	-13.2%	x	-36.7%	x	x	x
CCc1ccccc1NC(=O)CSc1nc2ccccc2nc1Cc1cccc(OC)c1	x	x	-1.7%	-4.5%	x	31.3%[57 µM]
CC/C(=C\C(=O)c1ccncc1)Nc1ccc(Br)cc1	x	10.1%	50.1µM*	u	-4.1	u
CC(C)N1CCc2c(sc(NC(=O)c3cc(-c4cccs4)nc4ccccc34)c2C(N)=O)C1	-11.2%	-4.2%	39.8µM*	u	-23.1	-6.1%
Oc1cccc(C=NN=C2c3ccccc3-c3ccccc32)c1	x	x	x	44.7µM*	36.1	u
CC(=O)C1(C)CC2(CC(C)(C)OC2=O)C(=O)O1 (configuration not stated)	x	-1.3%	x	x	x	x
CCN1CCCc2cc(CN(CCN3CCOCC3)C(=S)Nc3ccc(OC)c(OC)c3)ccc21	x	-4.9%	-33.8%	-26.5%[11.4 µM]	0.1	30.2%
CCOc1ccc(S(=O)(=O)Nc2cc(SCC(=O)O)c(O)c3ccccc23)cc1	u	x	50.1µM*	22.4µM*	u	12.6µM*
CC(C)c1ccc(N(CC(=O)O)S(=O)(=O)c2cccnc2)cc1	x	2.0%	8.6%	89.1µM*	1.3	4.7%
Nn1c(SCc2c(F)cccc2F)nnc1-c1ccccn1	20µM*	-9.9%	12.6µM*	8.91µM*	-6.4	-5.0%
CC1(C)Cc2c(C#N)c(N3CCN(C(=O)c4ccccc4)CC3)nc(-c3ccco3)c2CS1	u	5.3%	50.1µM*	-33.9%	u	-1.5%
Cc1[nH]ccc(=O)c1OCc1ccccc1	-2.0%	-0.1%	-0.8%	-16.5%	-0.7	17.7%
CCCCC1CCC(C(=O)NCC(c2ccco2)N2CCOCC2)CC1 (configuration not stated)	x	x	-14.1%	x	x	x
COc1cccc(/C=N/NC(=O)N/N=C/c2cccc(OC)c2O)c1O	-3.9%[2.29 µM]	x	10.4%	u	-27.3	34.5%
SMILES	L3MBTL1 block	KDM4E inh	BAZ2B inh	JMJD2A Tudor	PI5P4Ka inh	HP1b chromo inh
CCCCS(=O)(=O)Nc1ccc2c(c1)ncn2C1CCCCC1	x	-0.8%	-1.3%	-7.0%	x	29.2%
C/C(=C\c1ccccc1)CN1CCC(C(=O)N2CCC(C)CC2)CC1	-1.4%	u	u	-0.8%[11.4 µM]	-5.6	-29.7%
CCOc1ccc(/C=C2\SC(=S)N(NS(=O)(=O)c3ccc(C)cc3)C2=O)cc1OC	-22.9%	-3.0%	u	u	2.4	-10.0%
Cc1ccc(NC(=O)CN(C)C(=O)CNC(=O)c2sc3ccccc3c2Cl)cc1	-5.5%	x	4.0%	-17.2%	5.3	18.9%
COc1cc(OC)c(-c2nn3c(-c4n[nH]c5c4CCC5)nnc3s2)cc1OC	x	x	x	-21.5%[57.1 µM]	x	13.0%[57 µM]
Clc1ccc(SCCCCn2ccnc2)cc1	-4.4%	-22.0%	50.1µM*	7.94µM*	-8.2	u
Cc1ccc(NC(=S)c2nc3ccccc3[nH]2)c(C)c1	u	u	28.2µM*	u	-0.9	u
O=S(=O)(Nc1cccc2ccccc12)c1ccccc1F	x	x	2.8%	-3.4%	-3.8	-7.6%
CCCc1nnc(NC(=O)Cc2coc3ccc(C(C)C)cc23)s1	x	x	-1.6%	-9.0%	x	20.0%
Cc1c(NC(=S)NC(=O)c2sc3ccccc3c2Cl)cccc1C(=O)O	-3.2%	u	50.1µM*	u	-19.3	-6.5%
Cc1ccc(C2NC(=S)N3C(c4ccc(C)cc4)NC(=S)N23)cc1 (configuration not stated)	x	x	x	x	-79.2*	x
Cc1nc2ccn(Cc3ccco3)c(=O)c2cc1C(=O)NCc1ccccc1F	x	x	-14.8%	-10.3%	x	52.1%
Cc1ccc(NC(=O)Cn2nc(-c3ccc(Cl)cc3)c3ccccc3c2=O)cc1	x	x	1.3%	-10.4%	x	32.8%
COc1ccc(-c2ccccc2)cc1NCc1ccccc1C	-11.0%	u	50.1µM*	u	1.0	-11.7%
COc1ccc(N=C2C(=Nc3ccc(OC)cc3)N(c3ccc(OC)cc3)C(=S)N2C)cc1	x	-4.2%	2.82µM*	8.91µM*	x	7.08µM*
COc1ccc(N2CC(=O)N(c3ccccc3)C2=S)cc1	18.2%	11.9%	2.0%	-11.4%	6.3	24.7%
Cc1ccc(-n2ncc3c(=O)[nH]c(SCC(=O)NCC4CCCO4)nc32)cc1 (configuration not stated)	0.6%	x	x	-10.8%	-1.2	27.7%
O=C(CCCc1nc(-c2ccccc2Cl)no1)NC1CCCC1	x	x	-17.3%	-14.7%	-1.0	28.3%
CC(C)Cn1c(-c2ccco2)csc1=Nc1cccnc1	-13.7%	-12.5%	31.6µM*	-31.5%	-26.7	-9.4%
CC(=O)N1CCN(c2ccccc2NC(=O)COc2ccccc2C)CC1	-4.8%	-10.7%	-15.4%	-15.8%	0.4	31.8%
BrC(/C=N/N1CCN(Cc2ccccc2)CC1)=C/c1ccccc1	-27.0%	2.5%	u	39.8µM*	4.8	-18.5%
CCc1cccc(C)c1NC(=O)COC(=O)c1cc([N+](=O)[O-])ccc1N1CCOCC1	2.3%	x	1.6%	-4.7%	-1.2	21.6%
